ADAM17 inh – inhibits human ADAM17 | AID 720648 | recombinant ADAM17, EDANS/DABCYL FRET peptide cleavage | P78536 | 0.83% of 370,000 active | inhibition, % at 6.95 µM;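 active = inhibition above the mean of compounds lying between control limits plus 3 SD, set per campaign, cut at about 8.5% in these data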;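 also: 0% = DMSO-only wells as the low control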
V-ATPase pH – alters yeast V-ATPase proton transport | S. cerevisiae, pHLuorin cytosolic pH fluorescence | response, % at 10 µM | 0.37% of 350,000 active | AID 504577; in the data active = response mostly above about 7.3%, no sharp cut-off; inactive = mostly below about 5.4%; also: actives read high
ADAM10 inh – inhibits human ADAM10. O14672. recombinant ADAM10, EDANS/DABCYL FRET peptide cleavage, 3 h. inhibition, % at 7 µM. 0.62% of 370,000 active. AID 720582;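 active = inhibition above a per-campaign cutoff equal to the mean of compounds falling between control-based bounds plus 3 SD, cut at about 20% in these data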;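 also: 0% = DMSO wells while the 100% control is not disclosed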
proKLK7 act – activators of human kallikrein-7 zymogen | P49862 | purified proKLK7, EDANS-DABCYL substrate fluorescence; 100% is mature enzyme control, 0% vehicle | activation, % at 7 µM | 0.9% of 370,000 active;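 active = activation above the mean of all tested compounds plus 3 SD, computed per campaign excluding outliers beyond control limits, cut at about 13% in these data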
Target sequence (P49862 whole entry, looked up): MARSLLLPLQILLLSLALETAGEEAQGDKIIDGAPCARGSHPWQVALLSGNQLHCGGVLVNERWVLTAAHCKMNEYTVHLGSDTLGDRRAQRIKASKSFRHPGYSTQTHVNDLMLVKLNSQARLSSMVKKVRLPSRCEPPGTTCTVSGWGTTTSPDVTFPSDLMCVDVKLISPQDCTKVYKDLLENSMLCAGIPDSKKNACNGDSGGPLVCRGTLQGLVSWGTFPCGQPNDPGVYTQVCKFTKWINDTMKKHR
KLK7 act conf – proKLK7 activation, confirmation; shares compounds with proKLK7 act; purified proKLK7, EDANS-DABCYL substrate fluorescence; scaled: vehicle 0, mature enzyme 100; activation, % at 7 µM; 68% of 3,200 active; AID 686949;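 active = activation, as change over the incubation, above the mean of all tested compounds plus 3 SD, cut at about 13% in these data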
EDANS-DABCYL int – optically interferes with EDANS-DABCYL signal, flagging KLK7 hits; shares compounds with proKLK7 act; EDANS-DABCYL substrate fluorescence interference, no enzyme, 4 h; solvent 0%, active enzyme control 100%; activation, % at 7 µM; 80% of 3,200 active; AID 686952;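 active = activation above the all-compound mean plus 3 SD, ignoring values outside control-based bounds, cut at about 4.8% in these data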;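 also: value is the 4 h activation minus the activation read at time zero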
The depositor's hits bear a star; i = inactive; . = not tested or not shown. A selection: hits, their analogues and other compounds. The true share with any hit is near 2.3%.

SMILES | ADAM17 inh | V-ATPase pH | ADAM10 inh | proKLK7 act | KLK7 act conf | EDANS-DABCYL int
COC(=O)c1ccc(OCC(O)CN2CCc3cc(OC)c(OC)cc3C2c2ccccc2)cc1 (stereo unspecified) | -36 | 1 | -82 | 67* | 4 | 0
COc1ccc2c(c1)C1(Nc3ccccc3-c3nc4ccccc4n31)C(=O)N2 (stereo unspecified) | 0 | -4 | -20 | 0 | . | .
Cc1nn(-c2ccccc2)c2nc(N)c(C(N)=O)cc12 | -264 | -1 | i | 14* | 15* | 17*
C[C@H]1COc2cc(Br)ccc2S(=O)(=O)N1Cc1cn(Cc2ccco2)nn1 | -4 | . | -7 | 0 | . | .
Cc1ccc(NC(=O)C2CCN(c3ncccn3)CC2)cc1C | -2 | . | -25 | 0 | . | .
COC(=O)[C@]12C[C@H](CC(=O)N3CCSCC3)C(=O)N(Cc3ccccc3)C1=C[C@H](C(C)C)O[C@@H]2C1CC1 | -2 | . | -1 | 0 | . | .
N#Cc1c(-c2cccnc2)cc(-c2ccccc2)nc1N | i | 1 | i | 13* | 14* | 13*
O=C(Cn1nnc(N2CCCCC2)n1)NN=Cc1ccccc1O | -8 | . | -52 | -38 | . | .
COc1ccc(/C=C/C(=O)c2ccccc2)cc1COc1ccccc1F | -1 | 3 | 0 | 263* | -17 | 80*
COc1ccc(OC)c(/C=C/C(=O)OCC(=O)NCc2ccccc2)c1 | -47 | 2 | -143 | 15* | 4 | 8.3*
C=CCNC(=S)NNC(=O)c1cccn(Cc2ccc(Cl)cc2Cl)c1=O | -50 | 0 | -351 | 22* | 30* | 28*
Cc1cc(C)n2nc(C)c(-c3ccccc3)c2n1 | -4 | -4 | -12 | 0 | . | .
CNC(=O)c1ccc(-c2ccc(OC)cc2)s1 | i | -3 | i | 50* | 56* | 66*
COc1ccc(CC(=O)OC(C)CN2CCCC2)cc1 (stereo unspecified) | -7 | 6 | -2 | 0 | . | .
Cc1ccc2nc(-c3ccccc3N)[nH]c2c1 | i | 0 | i | 68* | 4 | 3
O=C(COC(=O)c1ccccc1NCCO)NCCc1ccccc1 | -434 | -2 | i | 19* | 16* | 22*
CCCCN1CC(COCc2ccccc2)Oc2cccc(Oc3ccc(F)cc3OC)c2S1(=O)=O (stereo unspecified) | 7 | . | -12 | 1 | . | .
CCCC[n+]1c2ccccc2cc2ccccc21 | -244 | -4 | i | 65* | 70* | 74*
Cc1cccn2c(=O)c3cc(C(=O)NCc4ccccc4)c(=N)n(CCCN4CCOCC4)c3nc12 | -453 | -109 | i | 18* | -5 | -2
CCN(CC)C(=O)COc1ccc2c3c(c(=O)oc2c1C)CCCC3 | -93 | 3 | -255 | 2 | . | .
CN(C)CCNc1ccc2ncn3c4ccc(O)cc4c(=O)c1c23 | -4 | -11 | -13 | 72* | 57* | 50*
C[C@H]1CN([C@@H](C)CO)C(=O)Cc2cc(NC(=O)CCN3CCOCC3)ccc2O[C@@H]1CN(C)Cc1ccc(Oc2ccccc2)cc1 | 0 | 3 | -1 | 1 | . | .
COc1cccc2c(=O)cn[nH]c12 | -412 | 0 | i | 84* | 66* | 64*
COC(=O)[C@]12C[C@H](CC(=O)N3CCN(C(=O)C4CC4)CC3)C(=O)N(Cc3ccc(Cl)cc3Cl)C1=C[C@H](C(C)C)O[C@@H]2C1CC1 | 1 | . | 10 | 1 | . | .
COCCCNC(=O)C[C@H]1C[C@H](C(=O)N2CCCCC2)[C@@]2(CCc3ccccc3)c3[nH]c4cc(-c5ccco5)ccc4c3CCN2C1=O | -73 | -2 | -256 | 22* | -27 | -27
SMILES | ADAM17 inh | V-ATPase pH | ADAM10 inh | proKLK7 act | KLK7 act conf | EDANS-DABCYL int
N#Cc1c(-c2ccco2)cc(-c2cccnc2)nc1N | i | -5 | i | 20* | 42* | 43*
Cc1nc2ccccc2c2oc(C(=O)NCCCN3CCCC3=O)cc12 | -1 | -1 | -7 | 0 | . | .
CCCc1cc(NCCCO)n2c(nc3ccccc32)c1C#N | i | -5 | i | 17* | -11 | -11
C#CCNC(=O)C[C@H]1C[C@@]2(C(=O)OC)C(=C[C@H](C(C)(C)C)O[C@@H]2C)N(Cc2ccc3c(c2)OCO3)C1=O | 1 | . | -11 | 1 | . | .
O=C1NC(Cc2ccc(O)cc2)c2nc3ccccc3c(=O)n2-c2cc(Cl)ccc21 (stereo unspecified) | 2 | . | -10 | 0 | . | .
CCN(CC)C(=O)[C@H]1C[C@H](CC(=O)NCCN2CCOCC2)C(=O)N2CCc3c([nH]c4cc(-c5ccco5)ccc34)[C@]12C | -190 | -2 | i | 120* | 148* | 194*
CN(C)CCCn1c(N)c(S(=O)(=O)c2ccccc2)c2nc3ccccc3nc21 | i | 1 | i | 69* | -35 | -48
Cc1cc2c(c(=O)o1)[C@@]1(C(=O)N(C)c3cccc(Br)c31)C1=C(CCCC1=O)O2 | 0 | . | -7 | 1 | . | .
COc1ccc(C2Nc3ccccc3C(=O)N2NS(=O)(=O)c2ccc(C)cc2)cc1 (stereo unspecified) | -74 | 1 | -218 | 16* | 4 | 5.6*
O=C(COC(=O)c1ccccc1SCC(=O)NC1CCS(=O)(=O)C1)NC1CCS(=O)(=O)C1 (stereo unspecified) | -11 | -2 | -39 | 14* | 19* | 19*
Cc1cccc(-c2cccc3c4c([nH]c23)[C@@H]2C[C@H]3[C@@H](CN2CC4)[C@H](C)ON3C)c1 | -13 | . | -42 | 2 | . | .
O=c1cc(CN2CCc3ccccc32)c2ccc(O)cc2o1 | -127 | 0 | -401 | 19* | 41* | 45*
CCOC(=O)Nc1cc(=O)c([N+](=O)[O-])c(N)[nH]1 | 7 | . | 4 | -1 | . | .
CN1c2ccccc2Sc2cc(N)ccc21 | 2 | 0 | 10 | 0 | . | .
CCOc1c2ccc(C(=O)NCc3ccc(OC)cc3)cc2nn1CCOC | -246 | 0 | i | 13* | -4 | -5
O=c1c2ccccc2nnn1Cc1ccco1 | 0 | . | -6 | 0 | . | .

High-throughput results as filed in PubChem BioAssay.
